This is part of a sample that, as a whole, favours compounds with a hit. Of some 83,000 tested, about 20% had one in any assay.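 A percent growth of 40 corresponds to 60% growth inhibition; 0 means no net growth; -100 means all cells died. Active threshold: below 10.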 Activity calls are given as the source filed them.
Key:
Experiment in all cases: NCI-60 one-dose screen, 48 h (100 = growth as untreated, 0 = no growth, -100 = all killed)
Details in all cases: 10 µM unless noted
NCI/ADR-RES ovarian = system: NCI/ADR-RES ovarian
BT-549 breast = system: BT-549 breast
MDA-MB-435 melanoma = system: MDA-MB-435 melanoma
SW-620 colon = system: SW-620 colon
MCF7 breast = system: MCF7 breast
HCT-116 colon = system: HCT-116 colon
HCC-2998 colon = system: HCC-2998 colon
KM12 colon = system: KM12 colon
T-47D breast = system: T-47D breast

Structure (SMILES)	growth (NCI/ADR-RES ovarian)	growth (BT-549 breast)	growth (MDA-MB-435 melanoma)	growth (SW-620 colon)	growth (MCF7 breast)	growth (HCT-116 colon)	growth (HCC-2998 colon)	growth (KM12 colon)	growth (T-47D breast)
CN1C(=O)C23CC4(C56CC78SSC(CO)(C(=O)N7C5Nc5ccccc56)N(C)C8=O)c5ccccc5NC4N2C(=O)C1(CO)SS3 (stereo unspecified)	-23.4% (active)	-99.1% (active)	-87% (active)	-78.5% (active)	-68.1% (active)	-78.5% (active)	-94.2% (active)	-82.9% (active)	–
CCC(C)(C)[C@H](NC(=O)[C@H]1CCCCN1C)C(=O)N(C)[C@H](C[C@@H](OC(C)=O)c1nc(C(=O)N[C@@H](Cc2ccccc2)C[C@H](C)C(=O)O)cs1)C(C)C	16.8% (inactive)	-34.7% (active)	-47.2% (active)	26.6% (inactive)	23.9% (inactive)	-10% (active)	–	4.26% (active)	–
CC12CCC3C(CCC4=CC(=O)CCC43CF)C1CCC2=O (stereo unspecified)	108% (inactive)	97.2% (inactive)	100% (inactive)	126% (inactive)	130% (inactive)	110% (inactive)	140% (inactive)	117% (inactive)	–
Cc1ccc(Nc2nc3c(s2)C2=CC[C@@H]4[C@H](CC[C@]5(C)C(=O)CC[C@@H]45)[C@@]2(C)CC3)cc1	–	24.7% (inactive)	44.3% (inactive)	0.485% (active)	13.9% (inactive)	-25.4% (active)	78.2% (inactive)	–	43.8% (inactive)
CC(=O)O[C@@H]1CC[C@]2(C)[C@H]3CC[C@]4(C)C(=O)CC[C@H]4[C@@H]3C[C@@H]3SC(N)=N[C@@]32C1	44% (inactive)	45.2% (inactive)	2.34% (active)	44.1% (inactive)	32.6% (inactive)	32.7% (inactive)	82.1% (inactive)	33.1% (inactive)	–
CN1C(=O)C(=Cc2cn(CCCCCCn3c4ccccc4c(=O)c4ccccc43)c3ccccc23)C(=O)N(C)C1=O	90.7% (inactive)	91.2% (inactive)	107% (inactive)	103% (inactive)	81.1% (inactive)	85.5% (inactive)	99.4% (inactive)	98.7% (inactive)	–
COc1ccc(Nc2ccc([N+](=O)[O-])cc2[N+](=O)[O-])cc1CN(CCCl)CCCl	26.9% (inactive)	40.1% (inactive)	55.2% (inactive)	20.3% (inactive)	19.3% (inactive)	20.8% (inactive)	37.7% (inactive)	53.1% (inactive)	–
O=C(N/N=C\c1ccc(N(CCCl)CCCl)cc1)c1cccc([N+](=O)[O-])c1	88.1% (inactive)	96% (inactive)	105% (inactive)	100% (inactive)	79.9% (inactive)	97% (inactive)	101% (inactive)	93.6% (inactive)	–
CCOP(=O)(Nc1ccc2c(c1)/C(=N/NC(N)=S)c1ccccc1-2)OCC	100% (inactive)	101% (inactive)	107% (inactive)	115% (inactive)	69.6% (inactive)	103% (inactive)	119% (inactive)	88.9% (inactive)	–
Cc1ccc(S(=O)(=O)C(Cl)(Cl)Cl)cc1	–	92.1% (inactive)	97.1% (inactive)	99.3% (inactive)	98.6% (inactive)	87.3% (inactive)	–	–	78.4% (inactive)
Cc1ccccc1NC(=NCCCN1CC1)Nc1ccccc1C	–	104% (inactive)	93% (inactive)	87.1% (inactive)	68.9% (inactive)	79.8% (inactive)	102% (inactive)	94.6% (inactive)	74.5% (inactive)
CC1CN1CCCCN1CC1C (stereo unspecified)	108% (inactive)	103% (inactive)	111% (inactive)	–	93.8% (inactive)	95.7% (inactive)	94.2% (inactive)	104% (inactive)	–
C=C(C)[C@@]12OC3(/C=C/C=C/CCCCC)O[C@@H]1[C@@H]1[C@@H]4O[C@]4(CO)[C@@H](O)[C@]4(O)C(=O)C(C)=C[C@H]4[C@@]1(O3)[C@H](C)[C@H]2OC(=O)c1ccccc1	69.4% (inactive)	83% (inactive)	40.5% (inactive)	58.9% (inactive)	38.7% (inactive)	49.7% (inactive)	-3.12% (active)	9.5% (active)	–
COC(=O)[C@@H](C)C[C@H](Cc1ccccc1)NC(=O)c1nc([C@@H](C[C@H](C(C)C)N(C)C(=O)[C@@H](NC(=O)[C@H]2CCCCN2C)C(C)C)OC(C)=O)sc1C(C)C	8.7% (active)	-35.6% (active)	-46.8% (active)	24.9% (inactive)	18.3% (inactive)	-5.54% (active)	3.15% (active)	1.85% (active)	–
COc1cccc2c1c(C(=O)C(=O)Nc1ccn[nH]1)cn2Cc1ccc(F)cc1	–	114% (inactive)	121% (inactive)	102% (inactive)	92.3% (inactive)	103% (inactive)	39.6% (inactive)	105% (inactive)	104% (inactive)
Cc1c(NS(=O)(=O)c2ccccc2)ccc([N+](=O)[O-])c1Cl	86.3% (inactive)	77.7% (inactive)	39.8% (inactive)	91.6% (inactive)	92.8% (inactive)	73.3% (inactive)	–	70.1% (inactive)	–
CC(CO)NC1CCCCC1 (stereo unspecified)	116% (inactive)	106% (inactive)	112% (inactive)	105% (inactive)	–	105% (inactive)	106% (inactive)	114% (inactive)	–
CN(C)C(=O)Oc1ccccc1	–	118% (inactive)	112% (inactive)	93.8% (inactive)	104% (inactive)	104% (inactive)	102% (inactive)	110% (inactive)	105% (inactive)
CC12CC(=O)C3(SC#N)C(CCC4=CC(=O)CCC43C)C1CCC2=O (stereo unspecified)	–	90.7% (inactive)	70.9% (inactive)	40.6% (inactive)	57.7% (inactive)	39.7% (inactive)	105% (inactive)	102% (inactive)	32.8% (inactive)
CC1(C)N=C(N)N=C(N)N1c1cccc(CCCCc2ccc(Cl)c(S(=O)(=O)F)c2)c1	104% (inactive)	51.8% (inactive)	35.8% (inactive)	30.9% (inactive)	28.8% (inactive)	17.7% (inactive)	–	22.3% (inactive)	–
CO[C@H]1CC[C@@]2(C)C(=CC[C@@H]3[C@@H]2CC[C@]2(C)C(=O)C(=O)C[C@@H]32)C1	104% (inactive)	106% (inactive)	112% (inactive)	100% (inactive)	102% (inactive)	97% (inactive)	109% (inactive)	111% (inactive)	–
CCC1CC(O)c2c(O)c3c(c(O)c2C1O)C(=O)c1cccc(O)c1C3=O (stereo unspecified) (tested in a mixture with another compound)	-55.4% (active)	-68.1% (active)	-90.3% (active)	-60.3% (active)	-51% (active)	-39.8% (active)	–	-38.4% (active)	–
CC(C)(N)Cc1ccccc1	111% (inactive)	101% (inactive)	107% (inactive)	105% (inactive)	99.4% (inactive)	101% (inactive)	110% (inactive)	105% (inactive)	–
C[C@]12C[C@@H](CO)[C@H](O)C[C@@H]1CC[C@@H]1[C@@H]2CC[C@]2(C)[C@@H](O)CC[C@@H]12	–	78.9% (inactive)	105% (inactive)	101% (inactive)	121% (inactive)	103% (inactive)	97.9% (inactive)	101% (inactive)	104% (inactive)
COC(=O)[C@@H](C)C[C@H](Cc1ccccc1)NC(=O)c1csc(CC[C@H](C(C)C)N(C)C(=O)[C@@H](NC(=O)[C@H]2CCCCN2C)C(C)C)n1	53.1% (inactive)	7.17% (active)	-48.6% (active)	30.6% (inactive)	20.3% (inactive)	3.72% (active)	24.5% (inactive)	16.2% (inactive)	–
CCCCCCCCC(CO)NCCc1ccccc1 (stereo unspecified)	–	114% (inactive)	103% (inactive)	96.2% (inactive)	103% (inactive)	78.8% (inactive)	111% (inactive)	99.9% (inactive)	–
CC(=O)O[C@H]1C(=O)[C@@]2(C)[C@H]([C@H](OC(=O)c3ccccc3)[C@]3(O)C[C@H](OC(=O)[C@H](OC(=O)OCC4COC(C)(C)O4)[C@@H](NC(=O)c4ccccc4)c4ccccc4)C(C)=C1C3(C)C)[C@]1(OC(C)=O)CO[C@@H]1C[C@@H]2O (stereo partly specified)	–	38.2% (inactive)	-49.6% (active)	–	18.9% (inactive)	19.2% (inactive)	–	18.7% (inactive)	40.7% (inactive)
N#CCCNc1ccccc1	–	108% (inactive)	98.9% (inactive)	–	103% (inactive)	108% (inactive)	106% (inactive)	113% (inactive)	111% (inactive)

— PubChem BioAssay (NCI)
